Compound activity: PubChem BioAssay, National Center for Advancing Translational Sciences (NCATS)
ALOX12 inh – ALOX12 (human) lipoxygenase inhibition. purified 12hLO, xylenol orange hydroperoxide absorbance. Potency, µM (series often up to 108 µM), usual class: inhibitors. 580,000 compounds, 1.1% hits. P18054; active = well fitted inhibition curve with a large enough effect; inconclusive = small, poorly fitted or top-dose-only effect, or another doubt; inactive = no such curve, though single readings can be large or run the other way
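Purified human 12hLO at 150 nM in 25 mM Hepes, 0.01% Triton X-100, pH 7.0, preincubated 15 min at room temperature with compound. Reaction started with 40 uM arachidonic acid, 30 min at room temperature. Hydroperoxide measured by Fe-xylenol orange, 573/405 nm absorbance ratio.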
LDHA inh – LDHA (human) enzyme inhibition | purified LDHA, NADH/diaphorase-resazurin fluorescence; active compounds read low | activity change, % (values are at about 110 or 230 µM) | P00338 | 480,000 compounds, 0.15% hits; in the data active = activity change below about -30%; inconclusive = mostly about -25% to -30%
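Human LDH5 (2 nM) was incubated with 0.06 mM NADH and 0.2 mM pyruvate for 5 min at room temperature in Tris pH 7.4. Remaining NADH was coupled through diaphorase/resazurin, and resorufin fluorescence was read at 0 and 20 min.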
ClpP mod – qHTS Assay for Activators of ClpP. ATP-dependent Clp protease proteolytic subunit (Bacillus subtilis (strain 168)), P80244. purified B. subtilis ClpP, FRET peptide cleavage, 20 min. Potency, µM (highest dose often 57.5 µM). 340,000 compounds, 1.9% hits. AID 651965, 2013; active = well fitted falling curve with a large enough effect; inconclusive = small, poorly fitted or top-dose-only effect; inactive = no such curve, though single readings can be large or run the other way; note: the source files actives as falling curves though it sought activators and does not explain the sign; nearly all actives have a fitted effect of over 65% in size
Target sequence (P80244 whole entry, looked up): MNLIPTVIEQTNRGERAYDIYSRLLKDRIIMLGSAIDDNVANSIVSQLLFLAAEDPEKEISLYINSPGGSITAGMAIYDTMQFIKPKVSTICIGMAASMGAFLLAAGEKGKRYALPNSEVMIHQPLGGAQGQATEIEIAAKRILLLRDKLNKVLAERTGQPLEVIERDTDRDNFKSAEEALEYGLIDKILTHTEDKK
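FRET quenching reversal measured ClpP activation: 10 microg/mL B. subtilis ClpP at pH 8 with the FRET-FV decapeptide, read at 430 nm after 320 nm excitation. The 20-min minus 0-min signal was scaled between DMSO/no-enzyme wells and ADEP (5.8 microM final).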
KCNH2 WT inh – inhibitors of human wildtype KCNH2 potassium channel | Q12809 | U2OS, BacMam KCNH2, thallium flux FluxOr; active compounds read low | activity change, % at 1.84 µM | 340,000 compounds, 0.37% hits | AID 720551;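 active = maximum activity change below -70%; inconclusive = maximum activity change between -70% and -50%; inactive = maximum activity change above -50%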
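U2OS cells transduced with wild-type KCNH2 virus are loaded with FluxOr dye for 45 min, and thallium flux is measured in kinetic reads before and after stimulation buffer. Rate constants are normalized to DMSO controls.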
KCNH2 3.1 inh – blocks the human KCNH2 3.1 channel isoform; activity change, % (tested at about 1.8 µM); U2OS KCNH2 3.1, thallium flux FluxOr; active compounds read low; 340,000 compounds, 0.95% hits;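 active = maximum activity change below -70%; inconclusive = maximum activity change from -70% to -50%; inactive = maximum activity change above -50%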;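 note: thallium influx rate constant from kinetic fluorescence after stimulation buffer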
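Channel expression came from 3.1 mutant virus (1.77 x 10^8 /mL) applied to suspended U2OS cells for 4 h. Flux was tracked with FluxOr dye plus Red40 quencher, and kinetic rate constants normalized to controls.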
BCR signal inh – chronic active BCR signaling inhibition; ABC-DLBCL IkBa-CBG/CBR reporter, luminescence ratio, 4 h; Potency, µM (doses to about 46.1 µM), hits mostly inhibitors; 340,000 compounds, 0.05% hits; AID 493014; active = well fitted inhibition curve with a large enough effect in the signal ratio, with a control signal flat, not every such curve was filed as active; inconclusive = small, poorly fitted or top-dose-only effect, or effect the other way, or a change in a side signal; the % refers to the signal ratio
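Doxycycline induced both beetle luciferases in TMD8 lymphoma cells; IKK-driven degradation limits the IkappaBalpha-fused green signal, while red luminescence normalises for cell number and nonspecific effects. Compounds tested up to 46 uM, 4 hrs.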
Large screens that a line does not name were inactive. Sampled rows, rich in hits. Any-hit rate of the full collection: about 3%.

Cc1ccc(NC(=O)c2cc3c(-c4ccccc4)nn(-c4ccccc4)c3s2)cc1	ClpP mod 17.8µM (no result: KCNH2 WT inh, KCNH2 3.1 inh, BCR signal inh)
O=C(CCC1CCN(C(=O)c2cc(C(F)(F)F)ccc2Cl)CC1)NC1CC1	KCNH2 3.1 inh -115
CN(C)c1ccnc(-n2cccc2/C=N/OCc2ccccc2)c1C#N	ALOX12 inh inconclusive, ClpP mod 14µM, BCR signal inh inconclusive
COCCOc1nc2c(c(=O)n(C)c(=O)n2C)n1C(C)c1ccccc1 (stereo not drawn)	LDHA inh -36 (no result: ClpP mod, KCNH2 WT inh, KCNH2 3.1 inh, BCR signal inh)
Cc1ccc(N2CCN(CC(O)COc3cccc(C)c3)CC2)cc1 (stereo not drawn)	BCR signal inh inconclusive
CCn1c2ccccc2c2cc(CNCC3CCNCC3)ccc21	none (no result: ClpP mod, KCNH2 WT inh, KCNH2 3.1 inh, BCR signal inh)
COc1cccc(C2c3cc4c(cc3OC(NNC(N)=O)C2C)OCO4)c1O (stereo not drawn)	ALOX12 inh 16µM (no result: BCR signal inh)
CCCCCC(=O)N1C[C@@H](O)[C@H](n2cc(-c3ccc(F)cc3)nn2)C[C@@H]1c1ccc(Cl)cc1	ALOX12 inh 10µM (no result: BCR signal inh)
O=C(CCN1CCN(C(c2ccccc2)c2ccccc2)CC1)N/N=C/c1ccc(O)cc1	ALOX12 inh inconclusive, KCNH2 3.1 inh -79.5
CNCc1cccn1C	ALOX12 inh 0.517µM (no result: LDHA inh, ClpP mod, KCNH2 WT inh, KCNH2 3.1 inh, BCR signal inh)
Cn1cc(-c2nnc(-c3ccccc3)o2)c2ccccc21	ClpP mod 14.1µM, BCR signal inh inconclusive
COc1ccc(-c2noc(COC(=O)C3=CN(Cc4ccccc4)S(=O)(=O)N=C3C)n2)cc1	none (no result: LDHA inh, ClpP mod, KCNH2 WT inh, KCNH2 3.1 inh, BCR signal inh)
CCOc1cccc(C2C(C(=O)c3ccc(C)o3)=C(O)C(=O)N2c2nccs2)c1 (stereo not drawn)	ALOX12 inh 0.63µM
Cc1ccc(S(=O)(=O)CCC(=O)N2CCN(c3ccc([N+](=O)[O-])cc3)CC2)cc1	KCNH2 3.1 inh -77, BCR signal inh inconclusive
S=C1NC2(CCCCCCCCCCC2)NN1c1ccc(Cl)cc1	ALOX12 inh inconclusive (no result: ClpP mod, KCNH2 WT inh, KCNH2 3.1 inh, BCR signal inh)
C[C@H](O)[C@@H]1C(=O)N2CCc3c([nH]c4c(-c5ccccc5)cccc34)[C@@H]2C[C@@H]1N(C)C(=O)NC1CCCCC1	none (no result: LDHA inh, ClpP mod, KCNH2 WT inh, KCNH2 3.1 inh, BCR signal inh)
OC(COc1ccc2c(c1)CCC2)CN1CCN(c2ccccc2F)CC1 (stereo not drawn)	none
CCCCN(CCCC)Cc1ccc(C(=O)NNC(=O)Nc2ccccc2)o1	none
CC(=O)Nc1ccccc1OCc1cccc(C)c1	none (no result: ClpP mod, KCNH2 WT inh, KCNH2 3.1 inh, BCR signal inh)
CN1C(=O)CS(=O)(=O)C12CCN(C(=O)c1cc(F)cc(F)c1)CC2	none (no result: LDHA inh, ClpP mod, KCNH2 WT inh, KCNH2 3.1 inh, BCR signal inh)
CNC(=O)c1ccc(NC(=O)c2cccc[n+]2[O-])cc1	ALOX12 inh inconclusive (no result: ClpP mod, KCNH2 WT inh, KCNH2 3.1 inh, BCR signal inh)
CCOc1ccc2nc(NC(=S)N(C)C)sc2c1	ALOX12 inh 44.7µM, BCR signal inh inconclusive
CCCN1C(=O)Cc2ccccc2C1C(=O)N1CCN(c2ccccc2)CC1 (stereo not drawn)	none (no result: LDHA inh, ClpP mod, KCNH2 WT inh, KCNH2 3.1 inh, BCR signal inh)
O=C(Cn1cnc(S(=O)(=O)N2CCOCC2)c1)Nc1ccc(F)cc1F	none (no result: ClpP mod, KCNH2 WT inh, KCNH2 3.1 inh, BCR signal inh)
O=C(COc1ncnc2ccccc12)Nc1cc([N+](=O)[O-])ccc1Cl	none (no result: ClpP mod)
Cc1ccccc1/C=N/N1C(=O)CSC1=S	none
CC(C)N(C(=O)c1ccc2nc(-c3ccccc3)c(-c3ccccc3)nc2c1)C(C)C	ClpP mod 28.2µM
COc1ccc(COCC(O)CN(C)Cc2ccc(OC)c(OC)c2)cc1OC (stereo not drawn)	none (no result: ClpP mod, KCNH2 WT inh, KCNH2 3.1 inh, BCR signal inh)
COc1ccc(S(=O)(=O)Nc2cccc(C)c2C)c2cccnc12	none (no result: ClpP mod)
Cn1nnnc1SCc1ccc(F)cc1	BCR signal inh inconclusive
O=C(O)CC(=O)NC12CC3CC(CC(C3)C1)C2	none
O=C(Nc1ccc(Cl)cc1)c1nccnc1-c1nc2ccccc2s1	none (no result: ClpP mod, KCNH2 WT inh, KCNH2 3.1 inh, BCR signal inh)
C=CCn1c(SCC(=O)N(C(C)CC)C2CCS(=O)(=O)C2)nc2ccccc2c1=O (stereo not drawn)	KCNH2 3.1 inh -88
CNc1nnc(Sc2ccc(S(=O)(=O)NC(C)C)cc2[N+](=O)[O-])s1	ALOX12 inh inconclusive (no result: ClpP mod, KCNH2 WT inh, KCNH2 3.1 inh, BCR signal inh)
Cc1c(S(=O)(=O)NCCc2ccccc2)c(=O)n(C)c(=O)n1C	KCNH2 WT inh -99.5 (no result: ClpP mod)
O=C(OCc1coc(-c2cccs2)n1)c1ccc2c(c1)OCCCO2	ALOX12 inh inconclusive (no result: ClpP mod, KCNH2 WT inh, KCNH2 3.1 inh, BCR signal inh)
